Source: PubChem BioAssay (National Center for Advancing Translational Sciences (NCATS))
uPA surface inh – qHTS for Inhibitors of Cell Surface uPA Generation; Potency, µM (top dose mostly 38.3 µM), for inactives: at the top dose activity change, negative = inhibition, hits mostly inhibitors; cell surface uPA generation assay, qHTS; 0.31% of 330,000 active; active = well fitted inhibition curve with a large enough effect; inconclusive = small, poorly fitted or top-dose-only effect; inactive = no such curve, though single readings can be large or run the other way; tested in mouse RAW 264.7 cells; also: potency is read from the fitted curve at half-maximal effect; nearly all actives have a fitted effect of over 55% in size
IL-1B inflam inh – qHTS for Inhibitors of Inflammasome Signaling: IL-1-beta AlphaLISA Primary Screen; THP-1 LPS/ATP IL-1B secretion, AlphaLISA, 16 h; stronger effect = lower value; activity change, % at 57.5 µM; 4.7% of 360,000 active; AID 743279, 2014; in the data active = activity change below about -50%; inconclusive = mostly about -30% to -49%
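Secreted IL-1B measured by AlphaLISA bead assay after 16 h compound exposure of THP-1 cells; compounds (final up to 57.5 uM) added 1 h before LPS (250 ng/mL) and ATP (1.25 mM) stimulation; lower signal means less secretion.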
TDP1 cell noCPT – qHTS for Inhibitors of human tyrosyl-DNA phosphodiesterase 1 (TDP1): qHTS in cells in absence of CPT | DT40 Tdp1-/- hTDP1 cells, no CPT, ATP luminescence, 48 h | Potency, µM (highest dose often 46.2 µM), for the others: at the top dose activity change, negative = growth inhibition, hits mostly inhibitors | 15% of 420,000 active | AID 686978, 2013; also: potency is read from the fitted curve at half-maximal effect; nearly all actives have a fitted effect of over 55% in size
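Camptothecin absent (DMSO only). Human TDP1-complemented DT40 knockout cells, 400 cells/well, 37 °C for minimum 48 hr; ATP measured via CellTiter-Glo, 30 min dark incubation, luminescence.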
HT1080 IDH1KD tx – qHTS for induction of synthetic lethality in tumor cells producing 2HG: qHTS for the HT-1080-IDH1KD cell line | HT-1080 IDH1 knockdown viability, ATP luminescence, 48 h | Potency, µM (highest dose often 46.1 µM), without a hit: at the highest dose activity, negative = toxicity, usual class: cytotoxic | 2% of 360,000 active;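 also: potency is read from the fitted curve at half-maximal effect; 0% = DMSO wells and -100% = cell-free medium wells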
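CellTiter-Glo luminescence after 48 h compound exposure at 37 degrees C of IDH1-knockdown HT-1080 cells in 5% FBS RPMI. %Activity scaled between DMSO wells and cell-free media wells, with curves fitted and assigned curve classes.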
DT40 TDP1 CPT – qHTS for Inhibitors of human tyrosyl-DNA phosphodiesterase 1 (TDP1): qHTS in cells in presence of CPT; chicken DT40 Tdp1-/-;hTDP1 cells + 20 nM CPT, ATP luminescence, 48 h; Potency, µM (top dose mostly 46.2 µM), without a hit: at the highest dose activity change, negative = growth inhibition, usual class: inhibitors; 12% of 420,000 active; AID 686979, 2013; also: potency is read from the fitted curve at half-maximal effect; nearly all actives have a fitted effect of over 55% in size
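Chicken DT40 Tdp1-/- cells stably complemented with human TDP1 were seeded at 400 cells/well in medium containing 20 nM camptothecin, exposed to pin-transferred compounds, and grown at 37 °C for at least 48 hr. Viability was read as ATP luminescence.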
HT1080NT lethal – qHTS for induction of synthetic lethality in tumor cells producing 2HG: qHTS for the HT-1080-NT fibrosarcoma cell line; HT-1080-NT fibrosarcoma viability, CellTiter-Glo ATP luminescence, 48 h; Potency, µM (top dose mostly 46.1 µM), for inactives: at the highest dose activity, negative = less viability, most hits filed as cytotoxic; 1.6% of 360,000 active; AID 686970, 2013;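 also: NT is the 2HG producing partner of a matched IDH1 knockdown line; potency is read from the fitted curve at half-maximal effect; 0% = DMSO-treated cells and -100% = media-only wells without cells; nearly all actives have a fitted effect of over 55% in size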
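Read-out is CellTiter-Glo luminescence after 10 minutes at room temperature, following 48 hours' compound treatment of HT-1080-NT cells (750 cells/well, RPMI, 5% FBS, 37 degrees C).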
Starred values were filed as active, the others as inactive; ? = inconclusive; nt = no result given; ! = repeats disagree; [ ] = another dose, or the depositor's remark. Only some compounds are listed: those with a hit (about 19% of all), similar ones and a draw of the others. Unless noted, calls follow the shape of the dose curve; as a rule, active = well fitted curve in the direction sought with a large enough effect; inconclusive = small, poorly fitted or top-dose-only effect, or another doubt; inactive = no such curve, though single readings can be large; an effect the other way counts as inactive or inconclusive. Unless noted, % is scaled to controls: 0 for no effect and ±100 for the full control effect.

SMILES | uPA surface inh | IL-1B inflam inh | TDP1 cell noCPT | HT1080 IDH1KD tx | DT40 TDP1 CPT | HT1080NT lethal
CC(/C=C/c1ccc(Cl)o1)=C\C(=O)O | 0% | -4 | -4% | 18% | -7% | 3%
CC[C@@]12C(=O)N(c3ccc(C)cc3)C(=O)N1[C@H](c1ccc(OC)cc1)[C@@H]1C(=O)N(C(C)(C)C)C(=O)[C@@H]12 | 19% | 14 | 1% | 7% | 13% | 0%
CC(=O)c1ccc(C(=O)NCC2Cc3cccc(-c4ncccn4)c3O2)cc1 (stereo not drawn) | nt | nt | -24% | nt | 3%[9.04 µM] | nt
COC(=O)c1ccc(-c2sc3nc(N4CCOCC4)c4c(c3c2N)CCCC4)o1 | 5% | -9 | 26µM* | 1% | 18µM* | -1%
Cc1ccc(C)c(Cn2c(=O)cc(C(F)(F)F)c3c(C)nn(C)c32)c1 | nt | nt | -22% | nt | -12% | nt
COC(=O)Cn1cnc2c(C#N)c3n(c2c1=O)CCCCC3 | nt | 10 | -5% | 3% | -24% | 9%
CCc1nc2ccc(C(=O)NCCCN(C)C)cn2c1N(C)CCCc1ccccc1 | nt | -22 | ? | 23µM* | ? | 18µM*
CC(Oc1cccc(Cl)c1)C(=O)Nc1ccccc1N1CCCCC1 (stereo not drawn) | 11% | 11 | -9% | -1% | 3% | 4%
CC(=O)c1ccc(NC(=O)C(C)n2nc(-c3ccccc3)ccc2=O)cc1 (stereo not drawn) | nt | nt | -6% | nt | -1% | nt
CCOC(=O)N1CCC(N2CCN(c3cc(C)ccc3C)CC2)CC1 | nt | -7 | ? | -28% | 29µM* | 2%
CC(=O)N1c2ccc(S(=O)(=O)N3CCCCC3)cc2CC1C (stereo not drawn) | 4% | -7 | -12% | 0% | -10% | -3%
CCOc1ccc(CC(=O)NCC2(N3CCCCC3)CCCCC2)cc1 | 0% | 0 | 10% | 8% | 19% | 6%
COc1ccc(CCNC(=O)c2cc3c(=O)n4ccccc4nc3n(CCCN3CCOCC3)c2=N)cc1 | ? | -28 | ? | -8% | ? | -14%
CCOC(=O)c1cc(C)n(Cc2ccc(OCC)c(OC)c2)c1C | nt | -26 | ? | -26% | 11µM* | -5%
Cc1cccc2c1-c1sc(C(=O)NCc3ccc(Cl)cc3)cc1CO2 | nt | nt | -17% | nt | -29% | nt
CC(C)C[C@@H](CN1CCC[C@H]1CN1C(=O)C(=O)NC[C@@H]1Cc1ccc(O)cc1)N1C[C@H](Cc2ccc(O)cc2)N(CCc2ccccc2)C(=O)C1=O | nt | -4 | -14% | 2% | -9% | 10%
CN1CCN(CC(=O)Nc2nc(-c3c[nH]c4ccccc34)cs2)CC1 | 2% | -68* | ? | 21µM* | -15% | ?
c1ccc(Nc2cc(-c3ccoc3)ncn2)cc1 | nt | nt | -5% | nt | -22% | nt
COc1ccc(CNc2nc3c(c(=O)n(Cc4ccc(Br)cc4)c(=O)n3C)n2C)cc1 | 0% | 0 | 21µM* | ? | ? | ?
O=C(CC(=O)c1ccccc1)Nc1ccc([N+](=O)[O-])cc1 | -3% | ? | ? | -25% | 23µM* | -8%
CC1(C)Cc2ccccc2C(c2cc3ccccc3oc2=O)=N1 | -1% | 0 | ? | ? | ? | 21µM*
Cc1ccc(Sc2c(C(=O)Nc3ccc(F)cc3F)c(C(F)(F)F)nn2C)cc1 | -10% | 0 | ? | -17% | 18µM* | 3%
C=CCCC(=O)N1C[C@H]2CON(C)[C@H]2C[C@H]1c1ccc(-n2ccnc2)cc1 | nt | 21 | 1% | 10% | -16% | 4%
CCc1cc(=O)[nH]c(SCc2nc(-c3ccc(C(F)(F)F)cc3)no2)n1 | nt | nt | 16µM* | nt | 23µM* | nt
O=C(Cn1c(=O)oc2cc(S(=O)(=O)N3CCCCC3)ccc21)Nc1cccc(Cl)c1 | nt | nt | 9.2µM* | nt | 8.2µM* | nt
SMILES | uPA surface inh | IL-1B inflam inh | TDP1 cell noCPT | HT1080 IDH1KD tx | DT40 TDP1 CPT | HT1080NT lethal
Cc1cccc(-c2nnc3n2N=C(c2ccccc2)CS3)c1 | -11% | 13 | ? | -14% | -23% | -8%
CC12CCC3c4ccc(O)cc4CCC3C1CCC2=O (stereo not drawn) | ? | 21 | 0% | 0% | 0% | -21%
Cc1ccc([C@@H]2CC(=O)[C@@H]3CN(S(=O)(=O)c4ccc(C)cc4)[C@H](c4cccc(Cl)c4)C[C@@H]3N2S(=O)(=O)c2ccc(Cl)cc2)cc1 | nt | 12 | -25% | 8% | 5% | 1%
CSc1ccc(C(=O)C2CCCN(Cc3cccn3-c3cccnc3)C2)cc1 (stereo not drawn) | -6% | -96* | 5.2µM* | -20% | 4.6µM* | ?
CN(Cc1ccccc1F)C(=O)COc1ccc(C(=O)c2ccccc2)cc1 | -3% | ? | 21µM* | -19% | 23µM* | -11%
Cc1ccccc1S(=O)(=O)N(C)C[C@@H]1OCc2cn(nn2)CCCC(=O)N([C@H](C)CO)C[C@H]1C | nt | 9 | -6% | 8% | -5% | 0%
COC(=O)CC1C(=O)NCCN1C(=O)CSc1nnnn1-c1ccc(Cl)cc1 (stereo not drawn) | 7% | ? | -18% | -1% | 1% | -3%
NNc1nc(-c2ccccc2)nc(-c2ccccc2)c1Br | -3% | -2 | 8.2µM* | -1% | ? | 9%
CCN(CC)C(=O)C1=C(C)N(Cc2ccccc2)C(=O)C(CC(=O)NC2CC2)C1 (stereo not drawn) | nt | -25 | ? | 18% | ? | 4%
Cc1ccc(S(=O)(=O)N2CCC(C)CC2)cc1[N+](=O)[O-] | nt | 8 | -4% | -3% | 6% | -3%
CC(C)CCNC(=O)C(=O)Nc1ccc2c(c1)N(S(=O)(=O)c1cccs1)CCC2 | -11% | 63 | 3.7µM* | 2.6µM* | 5.2µM* | 3.3µM*
COc1ccc(Cc2c(Cl)ncnc2Cl)cc1 | -8% | -111* | ? | -9% | -15% | -2%
O=C(c1ccoc1)N1CCN(c2cc(-c3ccccc3)nc3cc(-c4ccc(Br)cc4)nn23)CC1 | nt | 12 | 5.8µM* | -2% | 12µM* | 2%
Cc1ccc(-c2csc(N/N=C/c3ccco3)n2)cc1 | nt | -6 | ? | -21% | ? | -7%
COc1ccc(Nc2nc3ccccc3n2C)cc1 | -2% | -2 | -2% | -24% | 8% | 5%
COc1ccc(CCNC(=O)c2cc3c(=O)n4ccccc4nc3n(CCN3CCOCC3)c2=N)cc1 | -9% | -9 | 2.6µM* | -8% | 3.7µM* | -15%
